Results filed as inconclusive are left out. Where a call stands in place of a potency, no number is given. Unmarked numbers belong to inactive results. Calls of active or inactive are those of the source. Calls come from the whole dose curve; as a rule, active = well fitted cell-killing curve with a large enough effect in the repeat runs; inconclusive = weak or mixed curves, or effect the other way; inactive = flat fitted curve, though single readings scatter.
experiment: qHTS assay to identify small molecule antagonists of the constitutive androstane receptor (CAR) signaling pathway - cell viability counter screen (AID 1224837); details: HepG2-CYP2B6-hCAR viability, CellTiter-Fluor, 23 h, co-treated with 50 nM CITCO; series mostly up to 92.4 µM; note: nearly all actives have a fitted effect of over 45% in size
Source text: National Center for Advancing Translational Sciences [NCATS]
NIH Chemical Genomics Center [NCGC]
U.S. Environmental Protection Agency [EPA]
National Institutes of Environmental Health Sciences [NIEHS]
National Toxicology Program [NTP]
U.S. Food and Drug Administration [FDA]
The constitutive androstane receptor (CAR) is a nuclear receptor which regulates multiple drug metabolizing enzymes (DMEs) and transporters. Activating CAR will generally increase the transcription and subsequent translation of CYP2B6 and CYP3A4. These two DMEs represent about 50% of the drug metabolizing potential in the body. When CAR is deactivated, the metabolizing potential in the body will decrease, subsequently increasing the toxicity in the body or lowering the therapeutic potential of a pro-drug. Recently, there have also been studies performed indicating CARs role in energy metabolism and cancer therapy. Therefore, inhibiting CARs activity could have a potential effect on diabetes and cancer. Identifying environmental toxins and compounds which modulate CAR, through the use of the Tox21 10K compound collection, will be an important step in determining the toxicity and potential therapeutic effects these factors will have on the human body. To differentiate true CAR antagonists from cytotoxic substances, the assay is multiplexed with a cell viability assay.
Tox21 Assay Protocol Summary:
A double-stable (hCAR and CYP2B6-2.2kb) transfected cell line, derived from human hepatoma (HepG2) cells, was utilized for the duration of the quantitative high-throughput screens. The HepG2-CYP2B6-hCAR cells were dispensed at 2500 cells/4 uL/well in 1536-well white solid bottom plates using a Multidrop Combi. After the assay plates were incubated at 37 C/5% CO2 for 4 hrs, 23 nL of compounds at 15 concentrations (from 5-48 columns) or positive control (from 1 to 4 columns) were transferred to the assay plates using a Pintool station. One uL of CITCO (final concentration = 50 nM) was added, using a Flying Reagent Dispenser, inside each well. After a 23 hr incubation period at 37 C/5% CO2, 1 uL of CellTiter-Fluor reagent was added into each well of the assay plates using a Flying Reagent Dispenser. The fluorescence intensity in the plates was then measured using a ViewLux plate reader.
Potency is the fitted concentration of half-maximal effect.

| Structure (SMILES) | Potency | activity change, negative = cytotoxicity |
| --- | --- | --- |
| CC1=CP(=O)(c2ccccc2)CC1 (stereo not given) | inactive | – |
| CCCOc1sc(C(=O)N2CCC(c3cc(CN)ccc3F)CC2)c(C)c1Br | 62.8 µM (active) | – |
| N#CSCSc1nc2ccccc2s1 | 27.3 µM (active) | – |
| O=C1OC(=O)c2ccc3c4c(ccc1c24)C(=O)OC3=O | inactive | – |
| OCCCCl | inactive | – |
| CCO[Si](C)(C)OCC | inactive | – |
| CCCCCCCCCCCCCCCCCO | – | 8.93% [at 19 µM] |
| CCCCCCCCCC(=O)N(C)C | inactive | – |
| CCOC(=O)CC(C)O (stereo not given) | inactive | – |
| CCOC(OCC)C(=O)c1ccccc1 | inactive | – |
| Clc1cccnc1 | inactive | – |
| CCCCCCCCCCCCN(CCO)CCO | 68.3 µM (active) | – |
| C/C=C/C(=O)Oc1c(CCCCCC(C)C)cc([N+](=O)[O-])cc1[N+](=O)[O-] | 21.7 µM (active) | – |
| CC(=O)OC1CCCCC1 | inactive | – |
| CCCCCCCC/C=C\CCCCCCCC(=O)N(C)CC(=O)O | inactive | – |
| C[C@@H]1CC[C@H]2C(C)(C)[C@H]3C[C@@]12CC[C@@]3(C)O | inactive | – |
| CC1=CCC(=O)O1 | inactive | – |
| CC(C)(C)c1n[nH]c(=O)n(N)c1=O | inactive | – |
| CCNc1nc(NC(C)CC)nc(OC)n1 (stereo not given) | inactive | – |
| O=C1NCN(c2ccccc2)C12CCN(CCCC(c1ccc(F)cc1)c1ccc(F)cc1)CC2 | 13.3 µM (active) | – |

| Structure (SMILES) | Potency | activity change, negative = cytotoxicity |
| --- | --- | --- |
| COc1ccccc1C=O | inactive | – |
| O=S(=O)(O)c1cc(S(=O)(=O)O)c2ccc3c(S(=O)(=O)O)cc(S(=O)(=O)O)c4ccc1c2c43 | – | 0.0028% [at 19 µM] |
| C=CC/C=C/C/C=C/C/C=C/C | inactive | – |
| O=C(Oc1ccccc1)c1cccc(C(=O)Oc2ccccc2)c1 | inactive | – |
| C=C(C)C(=O)OCCC[Si](Cl)(Cl)Cl | inactive | – |
| COC(=O)CC(C)CCC=C(C)C (stereo not given) | inactive | – |
| CNC(=S)NN | 17.2 µM (active) | – |
| CCc1ccc(O)c(C(C)(C)C)c1 | inactive | – |
| CN(Cc1cc(Br)cc(Br)c1N)C1CCCCC1 | inactive | – |
| CCCCCCC(C)OC(=O)COc1nc(F)c(Cl)c(N)c1Cl (stereo not given) | inactive | – |
| CC(=O)Oc1ccc(C2(c3ccc(OC(C)=O)cc3)Oc3ccccc3NC2=O)cc1 | inactive | – |
| CCCCCCCCCCc1ccccc1 | inactive | – |
| O=C(O)c1cccc(Cl)n1 | inactive | – |
| Cc1ccc(O)cn1 | inactive | – |
| COC(=O)[C@]1(C)CCC[C@@]2(C)[C@H]1CC=C1C=C(C(C)C)CC[C@@H]12 | inactive | – |
| Oc1ccc(-c2ccccc2)c(Cl)c1 | inactive | – |
| CCCCNc1c(C(=O)OCC)c(C)nc2c1cnn2CC | inactive | – |
| COC(=O)NCCC[Si](OC)(OC)OC | inactive | – |
| O=C(c1ccccc1)c1cc(Cl)ccc1O | inactive | – |
| C[Si](C)(C)Cl | inactive | – |

Source: PubChem BioAssay (Tox21)
